# Measurements reported in the supplement of paper PMC8728848.
# The full list was thinned out, with the strongest signals kept by preference.
# B1: his-Lectin-24A (Drosophila melanogaster) (protein)
# chain: MFRLSVLVLNLLLVSHEFSAGTAKIEIQPLPALCNGYCFPTLKPVMEYVAIHQDKWNTCTEILANEARKDQIQLNIQLDALKADVSNIKASQLSKDEKLDRMEREQFAMHESLETINRYLTVKLDRTKLQLEAIKNTMDYMKAQMDGYFSAINGVQCLQPGFEKIGDRYFYIEEDVELNWLDAQAKCRRMGGHLASIKTKQEFDAIVEKLDDSKSYFLGVNENTKTGDFVSAASGKSCLYHEWGPGEPHHNNDQERCVSILRKLMHVGNCTYEKRFICQYGI
# Legend:
# Experiment in all cases: glycan array binding signal (z-score within array); higher = stronger binding
# Settings in all cases: glycan notation: IUPAC condensed, linker removed
# [1] = target: Fuc(a1-2)Gal(b1-3)[Fuc(a1-4)]GlcNAc
# Procedure, shortened: (§1)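 Negative Z-scores can be read as non-binding. The Z-score is calculated within each array and then averaged across arrays of one protein sequence at different concentrations or buffers and across linkers. Arrays, 3228 in all, were curated from the Consortium for Functional Glycomics database and kept only where the protein sequence was available.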
# [2] = target: Fuc(a1-2)Gal(b1-4)GlcNAc(b1-2)[Fuc(a1-2)Gal(b1-4)GlcNAc(b1-4)]Man(a1-3)[Fuc(a1-2)Gal(b1-4)GlcNAc(b1-2)Man(a1-6)]Man(b1-4)GlcNAc(b1-4)GlcNAc
# Procedure, shortened: as §1
# [3] = target: Fuc(a1-2)Gal(b1-4)GlcNAc(b1-3)GalNAc
# Procedure, shortened: as §1
# [4] = target: Fuc(a1-2)Gal(b1-4)GlcNAc(b1-3)[Fuc(a1-3)[Gal(b1-4)]GlcNAc(b1-6)]Gal(b1-4)Glc
# Procedure, shortened: as §1
# [5] = target: Fuc(a1-2)Gal(b1-4)[Fuc(a1-3)]GlcNAc(b1-2)[Fuc(a1-2)Gal(b1-4)[Fuc(a1-3)]GlcNAc(b1-4)]Man(a1-3)[Fuc(a1-2)Gal(b1-4)[Fuc(a1-3)]GlcNAc(b1-2)Man(a1-6)]Man(b1-4)GlcNAc(b1-4)GlcNAc
# Procedure, shortened: as §1
# Fuc(a1-2)Gal6S(b1-4)Glc = target: Fuc(a1-2)Gal6S(b1-4)Glc
# Procedure, shortened: as §1
# [6] = target: Fuc(a1-2)[Gal(a1-3)]Gal(b1-4)GlcNAc(b1-2)Man(a1-3)[Fuc(a1-2)[Gal(a1-3)]Gal(b1-4)GlcNAc(b1-2)Man(a1-6)]Man(b1-4)GlcNAc(b1-4)GlcNAc
# Procedure, shortened: as §1
# [7] = target: Fuc(a1-2)[Gal(a1-3)]Gal(b1-4)GlcNAc(b1-6)GalNAc
# Procedure, shortened: as §1
# [8] = target: Fuc(a1-3)[Gal(b1-4)]GlcNAc(b1-2)Man(a1-3)[Fuc(a1-3)[Gal(b1-4)]GlcNAc(b1-2)Man(a1-6)]Man(b1-4)GlcNAc(b1-4)[Fuc(a1-6)]GlcNAc
# Procedure, shortened: as §1
# [9] = target: Fuc(a1-3)[Gal3S(b1-4)]Glc
# Procedure, shortened: as §1
# [10] = target: Gal(a1-3)Gal(b1-3)GlcNAc(b1-2)Man(a1-3)[Gal(a1-3)Gal(b1-3)GlcNAc(b1-2)Man(a1-6)]Man(b1-4)GlcNAc(b1-4)GlcNAc
# Procedure, shortened: as §1
# [11] = target: Gal(a1-3)Gal(b1-3)GlcNAc(b1-6)GalNAc
# Procedure, shortened: as §1
# Gal(a1-3)Gal(b1-4)GlcNAc = target: Gal(a1-3)Gal(b1-4)GlcNAc
# Procedure, shortened: as §1
# [12] = target: Gal(b1-3)GlcNAc(b1-2)Man(a1-3)[Gal(b1-3)GlcNAc(b1-2)Man(a1-6)]Man(b1-4)GlcNAc(b1-4)GlcNAc
# Procedure, shortened: as §1
# [13] = target: Gal(b1-3)GlcNAc(b1-3)Gal(b1-4)GlcNAc(b1-3)Gal(b1-4)GlcNAc(b1-2)[Gal(b1-3)GlcNAc(b1-3)Gal(b1-4)GlcNAc(b1-3)Gal(b1-4)GlcNAc(b1-6)]Man(a1-6)[Gal(b1-3)GlcNAc(b1-3)Gal(b1-4)GlcNAc(b1-3)Gal(b1-4)GlcNAc(b1-2)Man(a1-3)]Man(b1-4)GlcNAc(b1-4)[Fuc(a1-6)]GlcNAc
# Procedure, shortened: as §1
# [14] = target: Gal(b1-3)[Fuc(a1-4)]GlcNAc(b1-6)GalNAc
# Procedure, shortened: as §1
# [15] = target: Gal(b1-4)GlcNAc(b1-2)Man(a1-3)Man(b1-4)GlcNAc(b1-4)GlcNAc
# Procedure, shortened: as §1
# [16] = target: Gal(b1-4)GlcNAc(b1-2)Man(a1-6)[Man(a1-3)]Man(b1-4)GlcNAc(b1-4)GlcNAc
# Procedure, shortened: as §1
# [17] = target: Gal(b1-4)GlcNAc(b1-2)[Gal(b1-4)GlcNAc(b1-4)]Man(a1-3)[GlcNAc(b1-4)][Gal(b1-4)GlcNAc(b1-2)Man(a1-6)]Man(b1-4)GlcNAc(b1-4)GlcNAc
# Procedure, shortened: as §1
# [18] = target: Gal(b1-4)GlcNAc(b1-2)[Gal(b1-4)GlcNAc(b1-6)]Man(a1-6)[Gal(b1-4)GlcNAc(b1-2)Man(a1-3)]Man(b1-4)GlcNAc(b1-4)GlcNAc
# Procedure, shortened: as §1
# [19] = target: Gal(b1-4)GlcNAc(b1-3)Gal(b1-4)GlcNAc(b1-3)Gal(b1-4)GlcNAc
# Procedure, shortened: as §1
# [20] = target: Gal(b1-4)GlcNAc(b1-3)Gal(b1-4)GlcNAc(b1-3)Gal(b1-4)GlcNAc(b1-3)Gal(b1-4)GlcNAc(b1-2)Man(a1-3)[Gal(b1-4)GlcNAc(b1-3)Gal(b1-4)GlcNAc(b1-3)Gal(b1-4)GlcNAc(b1-3)Gal(b1-4)GlcNAc(b1-2)Man(a1-6)]Man(b1-4)GlcNAc(b1-4)[Fuc(a1-6)]GlcNAc
# Procedure, shortened: as §1
# [21] = target: Gal(b1-4)GlcNAc(b1-3)Gal(b1-4)GlcNAc(b1-3)Gal(b1-4)GlcNAc(b1-3)Gal(b1-4)GlcNAc(b1-3)Gal(b1-4)GlcNAc(b1-2)Man(a1-3)[Gal(b1-4)GlcNAc(b1-3)Gal(b1-4)GlcNAc(b1-3)Gal(b1-4)GlcNAc(b1-3)Gal(b1-4)GlcNAc(b1-3)Gal(b1-4)GlcNAc(b1-2)Man(a1-6)]Man(b1-4)GlcNAc(b1-4)GlcNAc
# Procedure, shortened: as §1
binder,measurement,setting,value
B1,glycan array binding signal (z-score),[1],-0.536
same,glycan array binding signal (z-score),[2],2.61
same,glycan array binding signal (z-score),[3],-0.522
same,glycan array binding signal (z-score),[4],2.69
same,glycan array binding signal (z-score),[5],-0.328
same,glycan array binding signal (z-score),Fuc(a1-2)Gal6S(b1-4)Glc,-0.34
same,glycan array binding signal (z-score),[6],2.02
same,glycan array binding signal (z-score),[7],0.328
same,glycan array binding signal (z-score),[8],0.275
same,glycan array binding signal (z-score),[9],-1.19
same,glycan array binding signal (z-score),[10],2.35
same,glycan array binding signal (z-score),[11],-0.445
same,glycan array binding signal (z-score),Gal(a1-3)Gal(b1-4)GlcNAc,0.285
same,glycan array binding signal (z-score),[12],1.74
same,glycan array binding signal (z-score),[13],1.49
same,glycan array binding signal (z-score),[14],2.34
same,glycan array binding signal (z-score),[15],0.019
same,glycan array binding signal (z-score),[16],2.68
same,glycan array binding signal (z-score),[17],-1.25
same,glycan array binding signal (z-score),[18],-0.553
same,glycan array binding signal (z-score),[19],-0.79
same,glycan array binding signal (z-score),[20],3.44
same,glycan array binding signal (z-score),[21],4.07
